This note sets out measurements from PubChem BioAssay.

Assay [1] in a line: Her2 expression decrease, cell viability multiplex – SKBR3 breast tumor cells, AlphaScreen, ATP viability, primary screen (AID 461).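 On Her2 level: lower value means less Her2 protein in the cells.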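 On viability: percent of carrier control wells set as 100% viability.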 The settings on record: SKBR3 Her2 protein level, 18-24 h, measured here: SKBR3 viability, ATP luminescence, at 10 µM. (Bead proximity is the source of the signal in Alpha formats.)
For assay [2], the target named is Receptor tyrosine-protein kinase erbB-2 (Homo sapiens) (UniProt P04626). The assay is described as above. The settings on record: 18-24 h, at 10 µM, stronger effect = lower value.
The nature of assay [3]: reduced viability of SK-BR-3 breast cancer cells – cell-based, 24 h, human, pilot screen (AID 572;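 active means viability at or below 10% of carrier control in both of two separate runs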;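 further: compound exposure lasted between 18 and 24 h rather than exactly 24 h; 100% = carrier-treated control wells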). The settings on record: SK-BR-3 viability, CellTiter-Glo luminescence, at 10 µM, stronger effect = lower value.
Assay [4] in a line: HUVEC growth inhibition – cell-based, human, primary screen (AID 575;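 active means viability at or below 30% in both replicate assays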;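 further: 100% = median of untreated cell wells with 0.1% DMSO on each plate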). Conditions: HUVEC proliferation, CellTiter-Glo luminescence, 72 h; at 10 µM; stronger effect = lower value.
Assay [5] is described as follows: H69AR cell proliferation blockers – human, duplicate replicates, primary screen (AID 580;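 active means viability at or under a set limit in both replicates, limit being median viability minus 3 SD, cut at about 48% in these data, passing the limit was not always enough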;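 further: 100% = mean luminescence of untreated wells and 0% = no signal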). Conditions: H69AR lung tumor cells viability, ATP luminescence, 72 h; at 10 µM; stronger effect = lower value.
A short description of assay [6]: MRP1 drug-resistance reversers in H69AR cells – cell-based, doxorubicin co-treatment, pilot screen (AID 601;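 active means viability loss from added drug above about 55%, and viability with drug at most 40%, in both replicates, limit read from the data, passing the limit was not always enough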). The settings on record: CellTiter-Glo, 72 h, at 10 µM; for differential viability (reversal): stronger effect = higher value. (In general: Cellular ATP, detected with luciferase, serves as a proxy for viable cell number.)
A short description of assay [7]: yeast transport mutant growth inhibition pilot in 384-well plates, post-Golgi transport modulator project (AID 636; in the data active means inhibition above about 31%). The settings on record: absorbance 615 nm, about 18 h, stronger effect = higher value.
Assay [8] can be described thus: growth suppression of yeast trafficking mutant, preliminary HTS, modulators of trafficking downstream of Golgi apparatus project, 1536-format plate, OD 615 nm (AID 637; in the data active means inhibition above about 30%). Conditions: yeast transport mutant growth, absorbance 615 nm, 18 h; stronger effect = higher value.
A short description of assay [9]: S. cerevisiae growth inhibition in permissive medium (OD615), pilot counter-assay for S. cerevisiae lifespan shortening project, permissive growth control (AID 705;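 active means growth inhibition above 25% in both replicates, a cutoff set 3 SD above the mean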). The settings on record: OD615, 24 h, at 10 µM, stronger effect = higher value.
A short description of assay [10]: S. cerevisiae growth inhibition in restrictive medium, OD615, pilot screen, restrictive growth control, yeast lifespan reduction project (AID 706;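 active means growth inhibition above a set limit, 3 SD over mean compound inhibition, in both replicates, cut at about 43% in these data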;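 further: modified DeaD lifespan yeast strain shifted to restrictive glucose medium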). Conditions: OD615, 48 h, at 10 µM, stronger effect = higher value.
The nature of assay [11]: doxorubicin toxicity protection in MRP-1 cells – H69AR cells, CellTiter-Glo, duplicate, MRP-1 activator project, pilot screen (AID 807;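 active means viability increase at or above a cutoff of the median across tested compounds plus 3 SD, cut at about 8.5% in these data, passing the limit was not always enough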;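 further: compound pretreatment 18-22 h then 72 h combined with doxorubicin; 0% = doxorubicin alone and 100% = vehicle without doxorubicin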). Conditions: H69AR viability with doxorubicin, CellTiter-Glo luminescence; at 10 µM; stronger effect = higher value.
Assay [12] is described as follows: viability of HCT116 without oncogenic beta-catenin – human colon tumor cells, pilot screen (AID 823;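 active means cell viability at or below a set limit in both duplicate runs, the limit being the all-compound median minus 4 SD, cut at about 23% in these data, passing the limit was not always enough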;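 further: 0% = wells killed by 20 µM Hyamine and 100% = untreated DMSO cell wells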). Conditions: HCT116 beta-catenin knockout viability, CellTiter-Glo, 60 h; at 10 µM; stronger effect = lower value.
The nature of assay [13]: viability of PTEN-null HCT116 cells – cell-based, HCT116 clonal line, CellTiter-Glo, pilot screen (AID 824;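 active means viability at or below 27.92% in each of two runs, the all-compound median minus 4 SD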;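 further: 0% = 20 µM Hyamine control and 100% = vehicle cell control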). The settings on record: HCT116 PTEN-deleted viability, 60 h, at 10 µM, stronger effect = lower value.
Assay [14] in a line: RAM pathway blockade in budding yeast – dse1pr::URA3 reporter, 5-FOA selection, pilot screen (AID 869;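 active means inhibition over a set limit, the all-compound mean plus 3 SD, in both replicate runs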;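 further: 0% = DMSO wells with no growth and 100% = 10 µM 1-NA-PP1 with full growth; RAM network block rescues cells from 5-FOA so hits raise OD615 growth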). Conditions: S. cerevisiae dse1pr::URA3 5-FOA growth, OD615, 2 d; at 10 µM; stronger effect = higher value; strain carries analog-sensitive mutant Cbk1 kinase.
Assay [15] in a line: RAM signaling pathway blockade in yeast – S. cerevisiae, Pdr1DBD-CYC8 efflux-inhibited sensitized strain, primary screen (AID 1298;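 active means RAM network inhibition above 8.4% in each of two replicates, 3 SD over the compound average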;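 further: 0% = DMSO untreated cells without growth and 100% = 10 µM 1-NA-PP1 full growth; higher means more yeast growth rescued from 5-FOA killing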). Conditions: S. cerevisiae cbk1-as DSE1-URA3 strain, 5-FOA growth OD615, 2 d; at 50 µM; stronger effect = higher value.
[16] abbreviates: H69AR cells + 2 uM doxorubicin, measured here: viability with 2 uM doxorubicin, stronger effect = lower value.
The mark [17] stands for this setting: H69AR cells, compound alone cytotoxicity.

Inconclusive results are not listed. Activity calls are given as the source filed them.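 How the source made its calls, unless noted: active means Her2 level under about 52% in both replicate screens, with viability over 70% of control (limit read from the data); inconclusive means Her2 under the limit in one screen only, or viability under 70%; inactive means Her2 level above the set limit.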

As usually defined, the viability is a read-out of living cells in per cent, often relative to untreated cells. A word on the inhibition: it is the change of the read-out against control, counted positive when it falls.

Receptor tyrosine-protein kinase erbB-2 (Homo sapiens), sequence (P04626 whole entry, looked up): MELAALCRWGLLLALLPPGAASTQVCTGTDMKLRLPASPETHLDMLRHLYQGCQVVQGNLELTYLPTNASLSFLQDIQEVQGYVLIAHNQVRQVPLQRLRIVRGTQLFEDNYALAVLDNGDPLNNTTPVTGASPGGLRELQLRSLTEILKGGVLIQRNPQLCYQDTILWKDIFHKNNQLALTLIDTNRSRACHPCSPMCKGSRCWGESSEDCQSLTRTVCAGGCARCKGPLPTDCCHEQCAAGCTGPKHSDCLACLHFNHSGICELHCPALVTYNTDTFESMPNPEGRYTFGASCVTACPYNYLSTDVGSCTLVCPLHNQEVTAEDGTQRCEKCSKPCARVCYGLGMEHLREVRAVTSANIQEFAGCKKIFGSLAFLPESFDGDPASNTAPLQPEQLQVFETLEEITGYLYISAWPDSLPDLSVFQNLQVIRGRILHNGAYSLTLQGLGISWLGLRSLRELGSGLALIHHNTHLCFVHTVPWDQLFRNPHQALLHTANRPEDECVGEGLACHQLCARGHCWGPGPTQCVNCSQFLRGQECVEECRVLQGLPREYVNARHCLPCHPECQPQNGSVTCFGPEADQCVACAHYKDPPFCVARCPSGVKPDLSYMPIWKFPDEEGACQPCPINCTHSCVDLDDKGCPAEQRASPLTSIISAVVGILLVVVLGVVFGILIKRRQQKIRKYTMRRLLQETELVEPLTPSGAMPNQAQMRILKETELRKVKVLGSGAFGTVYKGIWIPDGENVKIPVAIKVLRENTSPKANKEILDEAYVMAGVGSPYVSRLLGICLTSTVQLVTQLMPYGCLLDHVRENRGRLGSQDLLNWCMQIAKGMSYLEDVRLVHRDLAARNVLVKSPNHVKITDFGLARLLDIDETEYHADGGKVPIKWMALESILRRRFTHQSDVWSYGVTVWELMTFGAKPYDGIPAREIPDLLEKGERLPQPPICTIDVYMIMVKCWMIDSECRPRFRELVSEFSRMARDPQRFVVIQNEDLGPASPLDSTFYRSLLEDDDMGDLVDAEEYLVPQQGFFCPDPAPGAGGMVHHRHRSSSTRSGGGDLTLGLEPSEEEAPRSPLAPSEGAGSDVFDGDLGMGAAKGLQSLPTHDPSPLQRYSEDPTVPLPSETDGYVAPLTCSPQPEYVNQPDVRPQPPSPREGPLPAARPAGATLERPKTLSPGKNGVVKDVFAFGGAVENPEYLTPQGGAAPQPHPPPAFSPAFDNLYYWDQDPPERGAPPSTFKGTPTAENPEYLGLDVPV

As to `CC1CCN(C(=O)Cn2cc3c(n2)CCCC3)CC1`, the viability in assay [1] was 97%; in assay [3], 97% (inactive); in [4] it was 97.1% (inactive); in assay [5] it was 96.4% (inactive); in assay [6] (setting [16]), 101%; in assay [6] (setting [17]), 96.4%. For the same compound, the viability in [12] is 100% (inactive); in assay [13], 99.9% (inactive). The Her2 level in assay [2] was 116% (inactive). The differential viability (reversal) in assay [6] (H69AR cells + 2 uM doxorubicin) is -4.43% (inactive). Besides, the inhibition in [7] was 6.67% (inactive); in [8] it was -4.5% (inactive); in assay [14], 0.615% (inactive). For the same compound, the growth inhibition in [9] was -7.6% (inactive); in [10], -2.46% (inactive). Besides, the viability increase in assay [11] is 0.91% (inactive). Besides, the RAM network inhibition in [15] is 3.48% (inactive).

On to `Cc1ccc2c(c1)-c1c(cnn1CC(=O)NC(C)CCc1ccco1)CO2` (configuration not stated), for which the viability in assay [1] was 85.5%; in [3], 85.5% (inactive); in [4], 91.5% (inactive); in assay [5], 85.9% (inactive); in [6] (setting [16]), 91.1%; in assay [6] (setting [17]) it was 85.9%. For the same compound, the viability is 88.8% (inactive) in assay [12] and 87% (inactive) in assay [13]. The Her2 level in [2] was 87% (inactive). Also, in [6] (H69AR cells + 2 uM doxorubicin), the differential viability (reversal) was -5.22% (inactive). The inhibition was -4.36% (inactive) in assay [7], 0.83% (inactive) in assay [8] and 2.04% (inactive) in [14]. Also, the figures for the growth inhibition in assay [9] and in [10] were -10.4% (inactive) and -5.76% (inactive), respectively. The viability increase in [11] was -3.78% (inactive). In addition, the RAM network inhibition in [15] was 7.88% (inactive).

For `Cc1nnc(NC(=O)CSc2cn(CCNC(=O)c3ccccc3)c3ccccc23)s1`, the viability in [1] was 83.5%; in [3] it was 83.5% (inactive); in assay [4] it was 75.5% (inactive); in assay [5] it was 80.4% (inactive); in assay [6] (setting [16]) it was 66.8%; in assay [6] (setting [17]), 80.4%. For the same compound, the viability in [12] is 93.5% (inactive); in [13] it was 88% (inactive). The Her2 level in [2] was 106% (inactive). For the same compound, in [6] (H69AR cells + 2 uM doxorubicin), the differential viability (reversal) is 13.6% (inactive). Besides, the inhibition in [7] is -3.2% (inactive); in assay [8] it was -4.17% (inactive); in assay [14], -0.12% (inactive). For the same compound, the values for the growth inhibition in assay [9] and in assay [10] were 3.24% (inactive) and 17% (inactive), respectively. The viability increase in assay [11] is -0.89% (inactive). Moreover, the RAM network inhibition in assay [15] is 1.15% (inactive).

For the compound `COc1cccc(-c2cc(C(=O)N3CCCCCC3)no2)c1`, the viability in [1] was 98.5%; in assay [3], 98.5% (inactive); in [4] it was 77.4% (inactive); in [5], 85.9% (inactive); in assay [6] (setting [16]), 77.7%; in assay [6] (setting [17]), 85.9%. Further, the viability was 96.6% (inactive) in assay [12] and 90.9% (inactive) in assay [13]. For the same compound, the Her2 level in [2] was 94% (inactive). Besides, in [6] (H69AR cells + 2 uM doxorubicin), the differential viability (reversal) is 8.21% (inactive). Further, the inhibition in [7] is -5.2% (inactive); in [8] it was 2.83% (inactive); in [14], 0.305% (inactive). For the same compound, the results for the growth inhibition in assay [9] and in [10] were -12.5% (inactive) and -18.2% (inactive), respectively. Besides, in assay [11], the viability increase was -0.05% (inactive). Also, the RAM network inhibition in assay [15] was 0.68% (inactive).

With `COc1ccc(-n2c(Cc3cccn3C)nnc2SCC(N)=O)cc1`, the viability was 94.5% in [1]; 94.5% (inactive) in assay [3]; 112% (inactive) in assay [4]; 97.5% (inactive) in [5]; 94.8% in assay [6] (setting [16]); 97.5% in [6] (setting [17]). Further, the viability in [12] was 97.6% (inactive); in assay [13], 94.4% (inactive). In addition, the Her2 level in assay [2] is 95% (inactive). Moreover, the differential viability (reversal) in assay [6] (H69AR cells + 2 uM doxorubicin) is 2.7% (inactive). Besides, the inhibition in [7] is 0.64% (inactive); in assay [8], -3.5% (inactive); in assay [14], 1.42% (inactive). In addition, the growth inhibition in [9] was 8.68% (inactive); in assay [10], 5.57% (inactive). Besides, the viability increase in assay [11] was -2.07% (inactive). In addition, in assay [15], the RAM network inhibition is 0.63% (inactive).

On to `O=C(O)c1ccc2c(c1)C(=O)N(c1ccc(Cl)cn1)C2=O`, for which the viability is 98% in assay [1]; 98% (inactive) in assay [3]; 105% (inactive) in [4]; 87.2% (inactive) in [5]; 88.2% in [6] (setting [16]); 87.2% in assay [6] (setting [17]). Further, the viability in assay [12] is 102% (inactive); in assay [13], 96.2% (inactive). In addition, the Her2 level in [2] is 111% (inactive). In addition, the differential viability (reversal) in [6] (H69AR cells + 2 uM doxorubicin) was -0.91% (inactive). Besides, the values for the inhibition in assay [7], in [8] and in [14] were -5.47% (inactive), 0.33% (inactive) and 1.22% (inactive), respectively. In addition, the growth inhibition was -12.8% (inactive) in assay [9] and -10.8% (inactive) in [10]. Moreover, the viability increase in assay [11] was -2.33% (inactive). Further, in assay [15], the RAM network inhibition is -0.74% (inactive).
